# Experimental data reported in PubChem BioAssay (NCI).
# Compounds without any hit were thinned out: in the full panel of roughly 79,000, 15% have a hit. Values without a mark were called inactive. The source made the active and inactive calls. Rule as the data show it: active = growth inhibition above about 70%; inactive = the rest.
# Legend:
# [1] = NCI Yeast Anticancer Drug Screen. Data for the rad52 strain (AID 147);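 also: 0% = growth of vehicle-treated control cultures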; settings: S. cerevisiae rad52 mutant growth inhibition, stronger effect = higher value
# Procedure, shortened: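 The repair-mutant yeast strain was incubated with compounds, then growth was read and inhibition derived relative to vehicle.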
# [2] = NCI Yeast Anticancer Drug Screen. Data for the rad50 strain (AID 155);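 also: 0% = growth of vehicle-only cultures of the same strain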; settings: S. cerevisiae rad50 strain growth inhibition, stronger effect = higher value
# Procedure, shortened: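 Relative growth inhibition (compound vs vehicle) was measured in yeast with a defined repair-gene alteration.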
# [3] = NCI Yeast Anticancer Drug Screen. Data for the mec2-1 strain (AID 157); settings: S. cerevisiae mec2-1 strain, stronger effect = higher value
# Procedure, shortened: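 Mutant yeast (mec2-1) grown with compound; growth inhibition relative to vehicle control reported.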
# [4] = NCI Yeast Anticancer Drug Screen. Data for the rad14 strain (AID 159);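 also: 0% = growth of vehicle-treated control cultures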; settings: S. cerevisiae rad14 strain growth inhibition, stronger effect = higher value
# Procedure, shortened: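 Screen for anticancer potential: a yeast strain altered in DNA damage repair is grown with compound, and reduced growth is quantified against vehicle controls.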
# [5] = NCI Yeast Anticancer Drug Screen. Data for the sgs1 mgt1 strain (AID 161);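 also: 0% = growth of cultures given vehicle only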; settings: S. cerevisiae sgs1 mgt1 strain, stronger effect = higher value
# Procedure, shortened: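 Compounds are added to genetically altered yeast, and growth is compared with cultures given vehicle alone to give percent inhibition.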
# [6] = NCI Yeast Anticancer Drug Screen. Data for the CLN2oe strain (AID 163);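 also: 0% = growth of vehicle-only control cultures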; settings: S. cerevisiae CLN2oe strain, stronger effect = higher value
# Procedure, shortened: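 Compounds are applied to yeast harbouring a defined cell-cycle control change; reduced growth compared with vehicle-treated controls gives the value.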
# [7] = NCI Yeast Anticancer Drug Screen. Data for the cln2 rad14 strain (AID 165);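 also: 0% = growth equal to vehicle treated cultures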; settings: S. cerevisiae cln2 rad14 strain, stronger effect = higher value
# Procedure, shortened: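 Readout is yeast growth inhibition versus vehicle-treated controls, using a strain with cln2 and rad14 alterations exposed to compound.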
# [8] = NCI Yeast Anticancer Drug Screen. Data for the bub3 strain (AID 167); settings: S. cerevisiae bub3 mutant strain, stronger effect = higher value
# Procedure, shortened: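 Screening used yeast with an engineered genetic alteration affecting cell cycle control. Compound-exposed cultures were compared with vehicle cultures, and reduced growth was taken as inhibition.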
# [9] = NCI Yeast Anticancer Drug Screen. Data for the wt2 strain (AID 169);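 also: 0% = growth of vehicle-treated yeast cultures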; settings: S. cerevisiae wt2 strain growth inhibition, stronger effect = higher value
# Procedure, shortened: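 Against vehicle-treated controls, the growth of yeast exposed to each compound was compared, and the inhibition was recorded.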
# [10] = NCI Yeast Anticancer Drug Screen. Data for the mlh1 strain (AID 171);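 also: 0% = growth of vehicle-treated control cultures of the same strain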; settings: S. cerevisiae mlh1 strain growth inhibition, stronger effect = higher value
# Procedure, shortened: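 Measured: yeast growth. Reference: vehicle-treated controls. Organism: strain with a defined alteration affecting DNA damage repair or cell cycle control, treated with compound.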
# [11] = NCI Yeast Anticancer Drug Screen. Data for the sgs1 strain (AID 173);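 also: 0% = growth of vehicle-only control cultures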; settings: S. cerevisiae sgs1 mutant, stronger effect = higher value
# Procedure, shortened: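 Each compound was added to cultures of the altered yeast strain. Growth was recorded, and inhibition was derived by comparison with vehicle controls.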
# [12] = NCI Yeast Anticancer Drug Screen. Data for the mlh1 rad18 strain (AID 175); settings: S. cerevisiae mlh1 rad18 strain growth inhibition, stronger effect = higher value
# Procedure, shortened: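 Genetically defined yeast (DNA repair-deficient) exposed to compounds; growth inhibition determined relative to vehicle.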
# [13] = NCI Yeast Anticancer Drug Screen. Data for the rad18 strain (AID 177); settings: S. cerevisiae rad18 mutant growth inhibition, stronger effect = higher value
# Procedure, shortened: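 Vehicle-treated cultures served as the baseline for scoring compound-induced growth inhibition in DNA-repair-mutant yeast.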
# [14] = NCI Yeast Anticancer Drug Screen. Data for the wt1 strain (AID 149);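 also: 0% = growth of vehicle-treated wt1 cultures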; settings: S. cerevisiae wt1 strain (SPY 50644) growth inhibition, stronger effect = higher value
# Procedure, shortened: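 Using yeast strain wt1, compound-induced growth inhibition was determined against vehicle-treated cultures.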
# [15] = NCI Yeast Anticancer Drug Screen. Data for the rad50EPP+ strain (AID 151);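 also: 0% = growth of vehicle-treated control cultures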; settings: S. cerevisiae rad50 mutant strain, stronger effect = higher value
# Procedure, shortened: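 Vehicle-normalised growth inhibition; rad50EPP+ yeast strain, altered in DNA damage repair, compound-treated.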
# [16] = at 5.0 µM (retest, dose inferred, filed as 0.5)
# [17] = at 50.0 µM (retest, dose inferred, filed as 5.0)
smiles,measurement,setting,value
COc1ccc(N=N/C(=N\NC(=O)c2cc(Br)ccc2O)c2ccc(N(CCC#N)CCC#N)cc2OC)cc1,growth inhibition,[1]; at 1.2 µM,29%
same,growth inhibition,[1]; at 3.7 µM,44%
same,growth inhibition,[1]; at 11.0 µM,44%
same,growth inhibition,[1]; at 33.0 µM,57%
same,growth inhibition,[1]; at 100.0 µM,71% (active)
same,growth inhibition,[2]; at 1.2 µM,46%
same,growth inhibition,[2]; at 3.7 µM,43%
same,growth inhibition,[2]; [16],20%
same,growth inhibition,[2]; at 11.0 µM,49%
same,growth inhibition,[2]; at 33.0 µM,59%
same,growth inhibition,[2]; [17],25%
same,growth inhibition,[2]; at 50.0 µM,45.1%
same,growth inhibition,[2]; at 100.0 µM,82% (active)
same,growth inhibition,[3]; at 1.2 µM,-4%
same,growth inhibition,[3]; at 3.7 µM,-6%
same,growth inhibition,[3]; [16],22%
same,growth inhibition,[3]; at 11.0 µM,-8%
same,growth inhibition,[3]; at 33.0 µM,13%
same,growth inhibition,[3]; [17],24%
same,growth inhibition,[3]; at 50.0 µM,43.4%
same,growth inhibition,[3]; at 100.0 µM,31%
same,growth inhibition,[4]; at 1.2 µM,33%
same,growth inhibition,[4]; at 3.7 µM,26%
same,growth inhibition,[4]; at 11.0 µM,21%
same,growth inhibition,[4]; at 33.0 µM,3%
same,growth inhibition,[4]; at 100.0 µM,45%
same,growth inhibition,[5]; [16],-8%
same,growth inhibition,[5]; [17],69%
same,growth inhibition,[5]; at 50.0 µM,8.9%
same,growth inhibition,[6]; at 1.2 µM,11%
same,growth inhibition,[6]; at 3.7 µM,14%
same,growth inhibition,[6]; at 11.0 µM,24%
same,growth inhibition,[6]; at 33.0 µM,33%
same,growth inhibition,[6]; at 100.0 µM,28%
same,growth inhibition,[7]; [16],-4%
same,growth inhibition,[7]; [17],32%
same,growth inhibition,[7]; at 50.0 µM,30.9%
same,growth inhibition,[8]; at 1.2 µM,28%
same,growth inhibition,[8]; at 3.7 µM,14%
same,growth inhibition,[8]; [16],19%
same,growth inhibition,[8]; at 11.0 µM,16%
same,growth inhibition,[8]; at 33.0 µM,49%
same,growth inhibition,[8]; [17],69%
same,growth inhibition,[8]; at 50.0 µM,43.4%
same,growth inhibition,[8]; at 100.0 µM,68%
same,growth inhibition,[9]; at 1.2 µM,-20%
same,growth inhibition,[9]; at 3.7 µM,-11%
same,growth inhibition,[9]; at 11.0 µM,-15%
same,growth inhibition,[9]; at 33.0 µM,-9%
same,growth inhibition,[9]; at 100.0 µM,65%
same,growth inhibition,[10]; at 1.2 µM,33%
same,growth inhibition,[10]; at 3.7 µM,35%
same,growth inhibition,[10]; at 11.0 µM,24%
same,growth inhibition,[10]; at 33.0 µM,46%
same,growth inhibition,[10]; at 100.0 µM,69%
same,growth inhibition,[11]; at 1.2 µM,34%
same,growth inhibition,[11]; at 3.7 µM,37%
same,growth inhibition,[11]; at 11.0 µM,33%
same,growth inhibition,[11]; at 33.0 µM,42%
same,growth inhibition,[11]; at 100.0 µM,71% (active)
same,growth inhibition,[12]; [16],20%
same,growth inhibition,[12]; [17],26%
same,growth inhibition,[12]; at 50.0 µM,65.4%
same,growth inhibition,[13]; at 1.2 µM,14%
same,growth inhibition,[13]; at 3.7 µM,20%
same,growth inhibition,[13]; at 11.0 µM,18%
same,growth inhibition,[13]; at 33.0 µM,33%
same,growth inhibition,[13]; at 100.0 µM,49%
O=[N+]([O-])c1c(/C=N/Nc2ccccc2)oc(-c2ccc3c(c2)OCO3)c1-c1ccc2c(c1)OCO2,growth inhibition,[14]; at 1.2 µM,-1%
same,growth inhibition,[14]; at 3.7 µM,0%
same,growth inhibition,[14]; at 11.0 µM,-1%
same,growth inhibition,[14]; at 33.0 µM,19%
same,growth inhibition,[14]; at 100.0 µM,62%
same,growth inhibition,[15]; at 1.2 µM,-4%
same,growth inhibition,[15]; at 3.7 µM,1%
same,growth inhibition,[15]; at 11.0 µM,11%
same,growth inhibition,[15]; at 33.0 µM,31%
same,growth inhibition,[15]; at 100.0 µM,46%
same,growth inhibition,[2]; at 1.2 µM,-1%
same,growth inhibition,[2]; at 3.7 µM,2%
same,growth inhibition,[2]; [16],88% (active)
same,growth inhibition,[2]; at 11.0 µM,7%
same,growth inhibition,[2]; at 33.0 µM,56%
same,growth inhibition,[2]; [17],88% (active)
same,growth inhibition,[2]; at 50.0 µM,80.3% (active)
same,growth inhibition,[2]; at 100.0 µM,86% (active)
same,growth inhibition,[3]; at 1.2 µM,0%
same,growth inhibition,[3]; at 3.7 µM,0%
same,growth inhibition,[3]; [16],8%
same,growth inhibition,[3]; at 11.0 µM,8%
same,growth inhibition,[3]; at 33.0 µM,37%
same,growth inhibition,[3]; [17],8%
same,growth inhibition,[3]; at 50.0 µM,88.2% (active)
same,growth inhibition,[3]; at 100.0 µM,81% (active)
same,growth inhibition,[4]; at 1.2 µM,0%
same,growth inhibition,[4]; at 3.7 µM,-2%
same,growth inhibition,[4]; at 11.0 µM,2%
same,growth inhibition,[4]; at 33.0 µM,20%
same,growth inhibition,[4]; at 100.0 µM,91% (active)
same,growth inhibition,[5]; [16],87% (active)
same,growth inhibition,[5]; [17],87% (active)
same,growth inhibition,[5]; at 50.0 µM,83% (active)
same,growth inhibition,[6]; at 1.2 µM,-1%
same,growth inhibition,[6]; at 3.7 µM,4%
same,growth inhibition,[6]; at 11.0 µM,9%
same,growth inhibition,[6]; at 33.0 µM,46%
same,growth inhibition,[6]; at 100.0 µM,77% (active)
same,growth inhibition,[7]; [16],-17%
same,growth inhibition,[7]; [17],-17%
same,growth inhibition,[7]; at 50.0 µM,86.8% (active)
same,growth inhibition,[8]; at 1.2 µM,-9%
same,growth inhibition,[8]; at 3.7 µM,-8%
same,growth inhibition,[8]; [16],-21%
same,growth inhibition,[8]; at 11.0 µM,8%
same,growth inhibition,[8]; at 33.0 µM,39%
same,growth inhibition,[8]; [17],-21%
same,growth inhibition,[8]; at 50.0 µM,82.5% (active)
same,growth inhibition,[8]; at 100.0 µM,60%
same,growth inhibition,[9]; at 1.2 µM,0%
same,growth inhibition,[9]; at 3.7 µM,1%
same,growth inhibition,[9]; at 11.0 µM,5%
same,growth inhibition,[9]; at 33.0 µM,44%
same,growth inhibition,[9]; at 100.0 µM,88% (active)
same,growth inhibition,[10]; at 1.2 µM,-3%
same,growth inhibition,[10]; at 3.7 µM,-2%
same,growth inhibition,[10]; at 11.0 µM,3%
same,growth inhibition,[10]; at 33.0 µM,36%
same,growth inhibition,[10]; at 100.0 µM,73% (active)
same,growth inhibition,[11]; at 1.2 µM,-2%
same,growth inhibition,[11]; at 3.7 µM,-2%
same,growth inhibition,[11]; at 11.0 µM,7%
same,growth inhibition,[11]; at 33.0 µM,65%
same,growth inhibition,[11]; at 100.0 µM,89% (active)
same,growth inhibition,[12]; [16],38%
same,growth inhibition,[12]; [17],38%
same,growth inhibition,[12]; at 50.0 µM,84.2% (active)
same,growth inhibition,[13]; at 1.2 µM,-8%
same,growth inhibition,[13]; at 3.7 µM,-5%
same,growth inhibition,[13]; at 11.0 µM,8%
same,growth inhibition,[13]; at 33.0 µM,69%
same,growth inhibition,[13]; at 100.0 µM,87% (active)
